Experiment [1] concerns the target ATP-dependent 6-phosphofructokinase (Trypanosoma brucei brucei) (UniProt O15648). The experiment in a line: qHTS Assay to Find Inhibitors of T. brucei phosphofructokinase: hit validation (AID 492961).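 Further: luminescence reports ADP formed as PFK phosphorylates fructose-6-phosphate with ATP; on the % scale 0 is the no-effect control and ±100 the full control effect.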 The essentials:
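PFK 1.25 nM, F6P 0.5 mM, ATP 0.1 mM, MgCl2 5 mM, 0.1 M TEA pH 8.0, Tween20 0.01%, BSA 0.1%; 45 min RT. ADP-Glo two-step detection, luminescence. qHTS titration; curve fitting with curve-class categorization.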

A short description of experiment [2]: S16 Schwann cell PMP22 intronic element beta-lactamase assay (AID 624044; calls by dose curve;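 further: 0% = DMSO and -100% = potassium clavulanate positive control; nearly all actives have a fitted effect of over 15% in size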). Conditions: S16 rat Schwann cells, PMP22 element beta-lactamase FRET, 24 h; ratio activity, negative = inhibition: at 38.3 µM (top of the series). The essentials:
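Rat S16 Schwann cells with beta-Lac driven by a PMP22 intronic element, compound-treated 24 h at 37 °C. LiveBLAzer FRET B/G read: 460 nm normalized to potassium clavulanate vs DMSO; 535 nm FRET as viability; concentration-effect curves classified.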

The nature of experiment [3]: qHTS profiling for inhibitors of Plasmodium falciparum proliferation (AID 504749). Further: nearly all actives have a fitted effect of over 60% in size. Further: potency means the concentration at half of the fitted maximal effect.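 On activity, negative = inhibition: 0% = DMSO vehicle and full inhibition = artemisinin control.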 Conditions: P. falciparum in erythrocytes, SYBR Green DNA, 72 h, at 28.7 µM (top of the series). In outline:
(§1)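 P. falciparum-infected erythrocytes (0.3% parasitemia, 2.5% hematocrit final) were exposed to compounds for 72 h at 37 C in 5% CO2, then lysed with SYBR Green buffer overnight at room temperature; parasite DNA fluorescence was normalized to artemisinin and DMSO controls.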

A further experiment relates to CP185. Described as above. Conditions: P. falciparum in erythrocytes, SYBR Green DNA, 72 h; series mostly up to 28.7 µM. In outline:
as §1

For a further experiment, the system named is CP192. The description is as above. Conditions: P. falciparum in erythrocytes, SYBR Green DNA, 72 h; series mostly up to 28.7 µM. The essentials:
as §1

In a further experiment the test system is CP211. Described as above. Conditions: P. falciparum in erythrocytes, SYBR Green DNA, 72 h; series mostly up to 28.7 µM. In outline:
as §1

The next experiment relates to CP238. The description is as above. Conditions: P. falciparum in erythrocytes, SYBR Green DNA, 72 h; series mostly up to 28.7 µM. The essentials: as §1
For another experiment, the system named is CP262. The description is as above. Conditions: P. falciparum in erythrocytes, SYBR Green DNA, 72 h; series mostly up to 28.7 µM. In outline:
as §1

The test system of the next experiment is CP269. Described as above. Conditions: P. falciparum in erythrocytes, SYBR Green DNA, 72 h; series mostly up to 28.7 µM. In outline: as §1
The subject of a further experiment is CP286. The description is as above. Conditions: P. falciparum in erythrocytes, SYBR Green DNA, 72 h; series mostly up to 28.7 µM. The essentials: as §1
In a further experiment the test system is CP305. The description is as above. Conditions: P. falciparum in erythrocytes, SYBR Green DNA, 72 h; series mostly up to 28.7 µM. In outline: as §1
The test system of another experiment is CP315. Described as above. Conditions: P. falciparum in erythrocytes, SYBR Green DNA, 72 h; series mostly up to 28.7 µM. The essentials: as §1
The subject of a further experiment is CP325. Described as above. Conditions: P. falciparum in erythrocytes, SYBR Green DNA, 72 h; series mostly up to 28.7 µM. In outline: as §1
The subject of the next experiment is Dd2. Described as above. Conditions: P. falciparum in erythrocytes, SYBR Green DNA, 72 h; series mostly up to 28.7 µM. In outline: as §1
Another experiment has as its system FAB9. Described as above. Conditions: P. falciparum in erythrocytes, SYBR Green DNA, 72 h; series mostly up to 28.7 µM. In outline: as §1
For another experiment, the system named is HB3. The experiment is described as above. Conditions: P. falciparum in erythrocytes, SYBR Green DNA, 72 h; series mostly up to 28.7 µM. The essentials: as §1
For another experiment, the system named is N140. Described as above. Conditions: P. falciparum in erythrocytes, SYBR Green DNA, 72 h; series mostly up to 28.7 µM. In outline: as §1
The test system of the next experiment is PC49. Described as above. Conditions: P. falciparum in erythrocytes, SYBR Green DNA, 72 h; series mostly up to 28.7 µM. In outline:
as §1

A further experiment relates to JCK. Described as above. Conditions: P. falciparum in erythrocytes, SYBR Green DNA, 72 h; series mostly up to 28.7 µM. The essentials: as §1
In experiment [4] the target is Luciferin 4-monooxygenase (Photinus pyralis) (UniProt P08659). As to the kind of experiment: Biochemical firefly luciferase enzyme assay for NPC (AID 624030).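 Further: purified P. pyralis luciferase at 10 nM with luciferin and ATP substrate; 0% = DMSO and -100% = full luciferase inhibition by PTC124 control; nearly all actives have a fitted effect of over 70% in size.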 The essentials:
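Counter-screen for direct inhibition of the luciferase enzyme by approved-drug library compounds, run at 10 nM enzyme in 50 mM Tris acetate (final). Luminescence was read within 5 min of enzyme-buffer addition and normalized to PTC124 versus DMSO (0%).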

Structures are written as SMILES. Results filed as inconclusive are left out. A number with no mark means an inactive call. The source made the active and inactive calls. Unless noted, the call rests on the fitted dose curve; in most records, active means well fitted curve in the direction sought with a large enough effect; inconclusive means small, poorly fitted or top-dose-only effect, or another doubt; inactive means no such curve, though single readings can be large; an effect the other way counts as inactive or inconclusive.

Luciferin 4-monooxygenase (Photinus pyralis), sequence (P08659 whole entry, looked up): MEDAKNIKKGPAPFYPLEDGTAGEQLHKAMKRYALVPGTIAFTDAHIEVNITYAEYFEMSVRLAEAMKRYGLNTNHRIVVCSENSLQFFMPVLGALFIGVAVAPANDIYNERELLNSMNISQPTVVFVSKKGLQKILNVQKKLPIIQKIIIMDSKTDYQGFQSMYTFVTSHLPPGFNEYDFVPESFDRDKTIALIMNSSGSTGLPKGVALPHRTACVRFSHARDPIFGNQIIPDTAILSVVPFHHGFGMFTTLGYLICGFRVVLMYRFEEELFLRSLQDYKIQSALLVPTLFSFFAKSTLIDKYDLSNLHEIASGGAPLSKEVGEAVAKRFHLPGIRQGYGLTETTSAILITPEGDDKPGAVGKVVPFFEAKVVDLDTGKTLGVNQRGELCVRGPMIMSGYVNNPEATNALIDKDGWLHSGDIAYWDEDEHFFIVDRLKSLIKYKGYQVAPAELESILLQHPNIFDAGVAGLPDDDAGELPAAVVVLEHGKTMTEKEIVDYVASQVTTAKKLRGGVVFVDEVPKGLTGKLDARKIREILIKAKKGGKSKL
ATP-dependent 6-phosphofructokinase (Trypanosoma brucei brucei), sequence (O15648 whole entry, looked up): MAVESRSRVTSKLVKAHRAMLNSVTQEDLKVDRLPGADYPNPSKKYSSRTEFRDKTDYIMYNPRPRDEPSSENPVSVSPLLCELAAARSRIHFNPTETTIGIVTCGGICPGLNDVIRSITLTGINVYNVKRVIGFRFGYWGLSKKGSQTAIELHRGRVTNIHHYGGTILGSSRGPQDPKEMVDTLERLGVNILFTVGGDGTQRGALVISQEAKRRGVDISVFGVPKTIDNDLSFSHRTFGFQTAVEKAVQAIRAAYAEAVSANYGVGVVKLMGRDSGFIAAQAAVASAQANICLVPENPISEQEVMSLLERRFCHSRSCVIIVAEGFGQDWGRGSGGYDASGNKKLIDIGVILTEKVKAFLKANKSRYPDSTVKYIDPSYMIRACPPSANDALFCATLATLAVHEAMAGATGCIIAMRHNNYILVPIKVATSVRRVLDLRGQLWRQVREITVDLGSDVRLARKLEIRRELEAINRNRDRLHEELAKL

As for `O=C1Oc2ccccc2C(=O)C1C(CC(O)c1ccc(-c2ccc(Br)cc2)cc1)c1ccccc1` (stereo not given), the Potency result (in [1]; in experiment [2]; in the experiment with CP185; in the experiment with CP192; in the experiment with CP211; in the experiment on CP238) was “inactive” each time. Besides, the Potency result in the experiment with CP262, in the experiment on CP269, in the experiment with CP286, in the experiment on CP305, in the experiment with CP315 and in the experiment on CP325 was “inactive” in each case. Moreover, the Potency result with Dd2, in the experiment with FAB9, in the experiment on HB3, in the experiment with N140 and with PC49 was “inactive” throughout. The activity, negative = inhibition in [3] (parasite line A) was -67.1%.
In the case of `Cc1cnc(NC(=O)C2C(=O)c3ccccc3S(=O)(=O)N2C)s1` (stereo not given), the Potency entry (in experiment [1]; in experiment [2]; with CP185; in the experiment on CP192; with CP211; in the experiment with CP238) was “inactive” in each case. For the same compound, the Potency result in the experiment with CP262, in the experiment with CP269, with CP286, in the experiment on CP305, with CP315 and with CP325 was “inactive” throughout. The Potency entry in the experiment with Dd2, with FAB9, with HB3, in the experiment with JCK, in the experiment on N140 and in the experiment with PC49 was “inactive” each time. Besides, in experiment [3] (parasite line A), the activity, negative = inhibition was -14.2%.
Regarding `CN(C)CC[C@@](O)(c1ccccc1)c1ccccc1Cl`, the Potency result (in experiment [1]; in experiment [4]; in the experiment on CP262; with FAB9) was “inactive” throughout. Also, in [3] (parasite line A), the activity, negative = inhibition is -12.9%. Further, the Potency with CP185 was 11.2 µM (active); in the experiment with CP238, 11.2 µM (active); with CP269 it was 12 µM (active); in the experiment with CP286, 7.94 µM (active); in the experiment with CP325, 7.57 µM (active); in the experiment on Dd2, 2 µM (active). In addition, in the experiment with N140, the Potency was 4.47 µM (active).
On to `CC1OC(OC2C(O)CC(OC3C(O)CC(OC4CCC5(C)C(CCC6C5CCC5(C)C(C7=CC(=O)OC7)CCC65O)C4)OC3C)OC2C)CC(O)C1O` (stereo not given), for which the Potency result (in experiment [1]; in experiment [4]; in experiment [2]; in the experiment on CP185; in the experiment with CP192; in the experiment on CP211) was “inactive” throughout. Besides, the Potency result in the experiment with CP238, with CP262, in the experiment on CP269, in the experiment with CP286, with CP305 and with CP315 was “inactive” throughout. Besides, the Potency entry in the experiment on CP325, in the experiment with FAB9, in the experiment on JCK, with N140 and with PC49 was “inactive” each time. Further, the activity, negative = inhibition in experiment [3] (parasite line A) is 1.31%; in [3] (parasite line B) it was 5.82%.
As to `Cc1cc(O)c2c(c1)OC1(C)CCC3C(C)(C)CCCC34COC2C14` (stereo not given), the Potency entry (in experiment [1]; in [4]; in experiment [2]; with CP192; in the experiment on CP238; in the experiment on CP286) was “inactive” throughout. For the same compound, the Potency entry in the experiment on CP315, in the experiment with CP325 and in the experiment on FAB9 was “inactive” in each case. In addition, the activity, negative = inhibition in [3] (parasite line A) is -27.8%. Further, the Potency in the experiment with N140 is 12.6 µM (active).
In the case of `CCOc1ccccc1O[C@@H](c1ccccc1)[C@@H]1CNCCO1`, the Potency result (in experiment [1]; in [4]; in [2]; in the experiment with CP185; in the experiment on CP192; with CP211) was “inactive” each time. Besides, the Potency result in the experiment on CP262, with CP269, in the experiment on CP305, in the experiment on CP315, with CP325 and with FAB9 was “inactive” throughout. Further, in the experiment on HB3, the Potency entry was “inactive”. The activity, negative = inhibition in [3] (parasite line A) is -12.8%. In addition, the results for the Potency with Dd2 and with PC49 were 0.0794 µM (active) and 2.24 µM (active), respectively.
Turning to `C=C1C(n2cnc3c(=O)[nH]c(N)nc32)C[C@H](O)[C@H]1CO` (stereo not given in full), the Potency result (in experiment [1]; in [4]; in [2]; in the experiment with CP192; in the experiment on CP211; in the experiment with CP238) was “inactive” each time. Besides, the Potency entry in the experiment on CP269, in the experiment with CP315, in the experiment with Dd2, with FAB9, in the experiment with HB3 and in the experiment on JCK was “inactive” each time. Also, the Potency entry in the experiment with N140 was “inactive”. The activity, negative = inhibition in [3] (parasite line A) is 9.61%; in experiment [3] (parasite line B) it was -7.65%.

(Values after PubChem BioAssay (NCATS).)
